Key:
[1] = test system: Botulinum neurotoxin type F light chain protease (Clostridium botulinum); test: Botulinum neurotoxin type F light chain protease inhibition, multiplex microsphere flow cytometry, validation set (AID 588459); conditions: multiplex microsphere protease substrate cleavage assay, at 10 µM, stronger effect = higher value
[2] = target: Botulinum neurotoxin type A (Clostridium botulinum) (UniProt P0DPI0); test: BoNT/A light chain protease inhibitors, biochemical, multiplex microsphere flow cytometry, validation set (AID 588460); conditions: at 10 µM, stronger effect = higher value
Sequence of Botulinum neurotoxin type A (Clostridium botulinum) (P0DPI0 whole entry, looked up): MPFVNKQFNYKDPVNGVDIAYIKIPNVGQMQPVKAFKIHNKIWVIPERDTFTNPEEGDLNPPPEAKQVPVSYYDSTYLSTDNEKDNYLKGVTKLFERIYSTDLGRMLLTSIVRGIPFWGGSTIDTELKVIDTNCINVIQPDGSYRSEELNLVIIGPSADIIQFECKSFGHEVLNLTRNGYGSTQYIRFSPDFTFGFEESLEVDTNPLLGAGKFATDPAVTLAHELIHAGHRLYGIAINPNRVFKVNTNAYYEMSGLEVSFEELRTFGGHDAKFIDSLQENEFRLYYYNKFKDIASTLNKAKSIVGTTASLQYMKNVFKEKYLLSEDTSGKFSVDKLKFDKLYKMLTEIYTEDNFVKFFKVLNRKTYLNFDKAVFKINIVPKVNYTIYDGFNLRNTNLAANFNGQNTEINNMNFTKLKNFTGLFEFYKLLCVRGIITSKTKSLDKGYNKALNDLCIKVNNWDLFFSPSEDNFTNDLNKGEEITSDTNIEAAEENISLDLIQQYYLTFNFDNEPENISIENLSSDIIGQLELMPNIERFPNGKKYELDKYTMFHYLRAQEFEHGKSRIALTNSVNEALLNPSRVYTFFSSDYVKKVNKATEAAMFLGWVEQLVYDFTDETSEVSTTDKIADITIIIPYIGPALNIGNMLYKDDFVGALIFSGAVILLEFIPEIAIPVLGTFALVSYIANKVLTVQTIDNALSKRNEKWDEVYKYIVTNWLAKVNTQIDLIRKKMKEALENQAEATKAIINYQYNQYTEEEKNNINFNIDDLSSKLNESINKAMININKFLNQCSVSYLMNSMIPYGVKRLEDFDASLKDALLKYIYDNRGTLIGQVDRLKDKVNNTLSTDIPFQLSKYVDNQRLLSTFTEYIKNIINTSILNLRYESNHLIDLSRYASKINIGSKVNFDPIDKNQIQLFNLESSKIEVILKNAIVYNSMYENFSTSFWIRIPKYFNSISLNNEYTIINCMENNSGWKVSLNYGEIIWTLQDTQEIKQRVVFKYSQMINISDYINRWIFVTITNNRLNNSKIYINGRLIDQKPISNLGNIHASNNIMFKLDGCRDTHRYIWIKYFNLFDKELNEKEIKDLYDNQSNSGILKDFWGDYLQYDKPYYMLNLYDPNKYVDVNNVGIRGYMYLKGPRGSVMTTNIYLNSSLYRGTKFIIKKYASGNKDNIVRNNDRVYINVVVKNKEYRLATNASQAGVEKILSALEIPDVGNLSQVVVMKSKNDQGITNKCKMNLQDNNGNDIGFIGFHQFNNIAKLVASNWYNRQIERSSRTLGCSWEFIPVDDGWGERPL

[3] = target: Lethal factor (Bacillus anthracis) (UniProt P15917); test: Lethal factor protease inhibitors, Bacillus anthracis, multiplex microsphere cleavage assay, validation set (AID 588461); conditions: flow cytometry, at 10 µM, stronger effect = higher value
Sequence of Lethal factor (Bacillus anthracis) (P15917 whole entry, looked up): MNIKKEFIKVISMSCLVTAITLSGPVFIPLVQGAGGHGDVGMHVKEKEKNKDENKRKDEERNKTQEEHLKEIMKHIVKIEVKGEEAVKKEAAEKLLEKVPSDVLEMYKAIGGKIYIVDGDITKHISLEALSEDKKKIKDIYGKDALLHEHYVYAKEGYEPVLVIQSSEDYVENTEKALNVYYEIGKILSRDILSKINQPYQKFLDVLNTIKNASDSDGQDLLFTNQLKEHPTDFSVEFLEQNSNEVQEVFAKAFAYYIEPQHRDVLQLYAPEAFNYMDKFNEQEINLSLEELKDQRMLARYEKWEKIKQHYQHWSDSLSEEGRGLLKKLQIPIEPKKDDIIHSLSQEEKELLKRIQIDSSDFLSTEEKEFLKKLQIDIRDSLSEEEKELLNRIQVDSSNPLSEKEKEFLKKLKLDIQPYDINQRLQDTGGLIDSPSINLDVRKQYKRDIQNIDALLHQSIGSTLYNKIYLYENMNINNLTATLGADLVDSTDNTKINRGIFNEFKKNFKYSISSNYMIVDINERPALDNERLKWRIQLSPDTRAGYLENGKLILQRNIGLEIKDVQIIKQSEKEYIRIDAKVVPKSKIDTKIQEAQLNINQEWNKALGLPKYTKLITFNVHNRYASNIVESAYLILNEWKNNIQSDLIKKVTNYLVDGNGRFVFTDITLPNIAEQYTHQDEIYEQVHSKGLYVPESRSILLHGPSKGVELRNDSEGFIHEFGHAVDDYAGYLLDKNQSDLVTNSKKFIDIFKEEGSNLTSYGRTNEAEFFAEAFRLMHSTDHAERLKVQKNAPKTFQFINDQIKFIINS

Measured: inhibition

COC(=O)c1cc(OC)c(OC)cc1NC(=O)Nc1ccc(OC)cc1OC
inactive: [1] -4% | [2] -0.8% | [3] 5.9%

COc1cc(-c2nnc(-c3cccs3)o2)cc(OC)c1OC
inactive: [1] 1.3% | [2] 1.7% | [3] 4.3%

COc1ccc(/C=C/C(=O)Nc2ccccc2C(=O)O)cc1OC
inactive: [1] 2.5% | [2] -0.9% | [3] -6%

O=C(c1ccc(-c2ccccc2)c(F)c1)C1CCCN(C(=O)c2cncs2)C1 (stereo not drawn)
inactive: [1] 0.6% | [2] 0.5% | [3] 1.6%

CSc1ccc(/C=N/N2CCN(Cc3ccc(C)cc3C)CC2)cc1
inactive: [1] -0.3% | [2] -0.6% | [3] -0.3%

Cc1ccccc1NC(=O)c1c(C)cc(=O)oc1C
inactive: [1] -0.8% | [2] -0.1% | [3] 1.7%

CN1C(C(=O)Nc2ccccn2)=C(O)c2sccc2S1(=O)=O
inactive: [1] 0.5% | [2] -0.2% | [3] -1.1%

COc1ccc(C=O)c(OC)c1
inactive: [1] -0.3% | [2] -0.5% | [3] 0.2%

O=c1c(-c2ccc3c(c2)OCCO3)coc2cc(OC3OC(CO)C(O)C(O)C3O)ccc12 (stereo not drawn)
inactive: [1] 0.2% | [2] 0.1% | [3] 6.4%

COc1ccc(S(N)(=O)=O)cc1C(N)=O
inactive: [1] 1.6% | [2] 0.4% | [3] -0.3%

CCN1C(=O)C(CC(=O)Nc2ccc(F)cc2)N(Cc2ccc3c(c2)OCO3)C1=S (stereo not drawn)
inactive: [1] -1.3% | [2] -0.3% | [3] -6.1%

Cc1cccc(OCC(=O)Nc2ccc(C(=O)NCC(C)C)cc2)c1
inactive: [1] 4.2% | [2] 0.3% | [3] -4.3%

CN(CCc1cnn(C)c1)Cc1nc(CC2CC2)no1
inactive: [1] 0.2% | [2] 0.4% | [3] 7%

COc1cccc(/C=C/C(=O)c2c(O)cc(C)oc2=O)c1O
inactive: [1] 7% | [2] 1.7% | [3] 5.4%

CC(C)Cc1ccc(C(C)C(=O)Nc2ccc(O)cc2)cc1 (stereo not drawn)
inactive: [1] -3.6% | [2] -1.3% | [3] -6.8%

COc1ccc(CN(C)CCc2ccccn2)cc1OC
inactive: [1] -2.7% | [2] 0.2% | [3] -7.1%

COC(=O)C1[C@H]2C(=O)N(Cc3cccs3)C[C@]23C=C[C@H]1O3 (stereo partly drawn)
inactive: [1] -0.5% | [2] -0.7% | [3] -4%

O=C1Cc2ccccc2C(c2ccccc2)N1 (stereo not drawn)
inactive: [1] -0.1% | [2] -0.3% | [3] -3.1%

CC(=O)N1N=C(c2cccs2)CC1c1ccc(C)o1 (stereo not drawn)
inactive: [1] -1.2% | [2] -0.8% | [3] 1.7%

CCN(CCCCOC(=O)c1ccc(OC)c(OC)c1)C(C)Cc1ccc(OC)cc1 (stereo not drawn)
inactive: [1] -0.4% | [2] -2.7% | [3] -2.8%

Cc1ccc2nc(C)c3c(c2c1)OC(C(C)(Cl)Br)C3 (stereo not drawn)
inactive: [1] -0.4% | [2] -0.5% | [3] 3.2%

COc1cc(CC(=O)NCCc2ccc(S(N)(=O)=O)cc2)cc(OC)c1OC
inactive: [1] 4.1% | [2] 1.6% | [3] 6.5%

C[C@H]1C[C@H]2[C@@H]3CCC4=CC(=O)C=C[C@]4(C)[C@@]3(Cl)[C@@H](O)C[C@]2(C)[C@@]1(O)C(=O)CO
inactive: [1] 4.5% | [2] -0.1% | [3] 2.1%

Cc1cc(C)c(NC(=O)NC(=O)C(Cl)(Cl)Cl)c(C)c1
inactive: [1] 2.9% | [2] 0.1% | [3] -3.8%

O=C(Nc1ccccc1C(=O)N1CCCCCC1)c1ccccc1Cl
inactive: [1] -2.3% | [2] 0% | [3] -1.1%

CCCN(CCC)C(=O)C(CCC(=O)O)NC(=O)c1ccccc1 (stereo not drawn)
inactive: [1] 0.5% | [2] -0.3% | [3] 8.6%

CN1C(=O)NC(c2ccc(O)cc2)C2=C1CN(c1cccc3ccccc13)C2=O (stereo not drawn)
inactive: [1] 3.2% | [2] -1% | [3] -10.8%

CC/C(=C(\c1ccc(O)cc1)c1ccc(OCCN(C)C)cc1)c1ccccc1
inactive: [1] 2.7% | [2] -0.2% | [3] -2.3%

CCOc1ccc(C(=O)C(C)=O)c(OCC)c1
inactive: [1] 4.3% | [2] 1% | [3] 7.8%

Clc1ccc(OCCCN2CCCCC2)c(Br)c1
inactive: [1] 1.8% | [2] 0.2% | [3] -3.7%

Cc1ccc2occ(C(=O)c3ccco3)c(=O)c2c1
inactive: [1] 1.1% | [2] -0.5% | [3] 2.6%

— PubChem BioAssay
